Source: PubChem
A selection: hits, their analogues and other compounds. The true share with any hit is near 7.2%.
Efflux pump inh: inhibitors of Candida antifungal efflux pumps expressed in yeast; S. cerevisiae Candida pump triplex, Nile Red efflux; inhibition, % at 10 µM; 0.44% of 330,000 active;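 active means plate passing quality check with inhibition over a set limit, or well fluorescence over plate mean plus 4 SD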;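 further: Nile Red retained in pooled yeast measured as flow cytometry median fluorescence; higher means more Nile Red kept so more efflux inhibition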
ALR inh: human ALR oxidase inhibition via reduced H2O2; purified ALR, DTT oxidation, H2O2 HRP-luminol luminescence; inhibition, % (no concentration beside the values); 3.8% of 290,000 active;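 active means mean replicate inhibition above about 79%, with every replicate also reaching it, limit read from the data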
SUMO Mot1 rescue: blocks SUMOylation pathway, rescuing yeast Mot1-301 growth. S. cerevisiae Mot1-301 growth rescue, ATP luminescence, 38.5C; percent above DMSO median, 100 means doubled. growth rescue, % at 18.8 µM. 1% of 320,000 active;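 active means every valid replicate shows activation above 250% relative to neutral control wells; inactive means the rest, any valid replicate at or below 250%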
VLA-4 inh: inhibition in a human VLA-4 binding assay | VLA-4 expressing cells, ligand binding flow cytometry | inhibition, % (about 7 µM as worked out from the volumes in the protocol) | 0.2% of 330,000 active | AID 2557; in the data active means inhibition above about 50%
AHR activator: activators of human aryl hydrocarbon receptor. AHR-responsive luciferase reporter cells, luminescence. activation, % at 5 µM. 2.5% of 320,000 active; in the data active means activation above about 47%
A1 inh: inhibitors of the anti-apoptotic protein A1, read as caspase activation; MEF A1-2A-BIM cells, Caspase-Glo 3/7 luminescence, 3 h; percent of clofoctol response, vehicle zero; caspase activation, % (test concentration not listed); 0.066% of 330,000 active;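 active means over half of replicate activation scores above 10%, or exactly half above 10 with the replicate mean above 10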
Large screens that a line does not name were inactive.

COc1cc(-c2nc3ccccn3c2/N=C/c2cc(OC)c(O)cc2Cl)ccc1O	ALR inh 94
CC(=O)Nc1ccc(S(=O)(=O)Nc2ccc(Nc3ccccc3)cc2)cc1	ALR inh 99
Cc1ccccc1CN(C)CC(=O)Nc1c(C)cccc1C(C)C	none
C=CCn1c(SCC(=O)Nc2ccc(NC(=O)c3ccco3)c(OC)c2)nnc1-c1ccncc1	ALR inh 99
COc1cc(/C=N/NC(=O)c2cccc(S(=O)(=O)N3CCCC3)c2)ccc1O	ALR inh 98.7
Cc1ccc(S(=O)(=O)Nc2ccc(-n3cnnn3)cc2)c(C)c1	none (no result: ALR inh, SUMO Mot1 rescue, A1 inh)
CN(C)CCNC(=S)Nc1ccc(-c2nc3ccccc3[nH]2)cc1	none (no result: ALR inh)
Cc1ccnc(N(C(=O)c2cccs2)C(=O)c2cccs2)c1	AHR activator 49.7
Cc1cc(C(=O)NP(=O)(N2CCOCC2)N2CCOCC2)c(C)n1-c1ccc(N(C)C)cc1	ALR inh 93.4
CCOC(=O)C1(Cc2ccccc2Cl)CCN(C(=O)c2cnccn2)CC1	none
Cc1ccc(C(=O)N/C(=C\c2ccccc2F)c2nc(=S)[nH][nH]2)cc1	ALR inh 98.3
CNC(=O)c1cc2c(s1)-c1ccccc1CC2	AHR activator 75
CC(=O)c1cccc(NC(=O)COC(=O)c2cccs2)c1	none
Cn1c(-c2ccc(F)cc2)cnc1NCc1ccccc1	none
CCc1ccc(C(=O)NNc2ccc(F)cc2F)cc1	SUMO Mot1 rescue 339.2
COc1cc(OC)cc(C(=O)NCc2n[nH]c(=S)n2-c2ccccc2OC)c1	none
O=C1C2CCCN2C(=O)N1CCCN1CCN(c2cccc(Br)c2)CC1 (stereo not drawn)	ALR inh 85.4
COc1ccc(CNC(=O)C(=O)NC2CCC(C)CC2)cc1 (stereo not drawn)	none
Cc1ccc(NC(=O)C(C)OC(=O)CCN=C2NS(=O)(=O)c3ccccc32)cc1 (stereo not drawn)	none
CCOC(=O)N1CCC(N(CCN(C)C)C(=S)Nc2cc(Cl)ccc2C)CC1	none
CC(C)(C)C(=O)N1N=C(c2ccc(NS(C)(=O)=O)cc2)CC1c1cccs1 (stereo not drawn)	none
Cc1[nH]c2ccccc2c1C(=O)C(C)OC(=O)c1ccc(Cl)nc1 (stereo not drawn)	none (no result: ALR inh)
CC(C)(C)n1nnnc1C(c1cccnc1)N1CCN(c2ccccc2)CC1 (stereo not drawn)	none
CCC(CC)c1nnc(NC(=O)c2cc(C(=O)OC)cc([N+](=O)[O-])c2)s1	SUMO Mot1 rescue 399.8
COc1ccccc1C(=O)NCC(=O)N1CC=C(c2ccccc2)CC1	none
Nc1c(C(=O)N/N=C/c2cccnc2)cnn1-c1ccccc1	AHR activator 51
COc1cc(CNc2ncc(-c3ccc(Br)cc3)n2C)cc(OC)c1O	ALR inh 86
CC1CCCN(C(C(=O)Nc2ccc3c(c2)OCO3)c2ccccc2)C1 (stereo not drawn)	AHR activator 47
COc1ccccc1NC(=O)C(=O)Nc1ccccn1	none
CC(C)(C)OC(=O)C[C@@H]1C/C=C\C[C@@H](CC(=O)N(CCO)Cc2ccccc2)C(=O)N[C@@H](c2ccccc2)COC1=O	none
O=C(c1nn(Cc2ccccc2)c(=O)c2ccccc12)N1CCN(C/C=C/c2ccccc2)CC1	none
O=C(Nc1ccccc1)C1Cc2ccccc2CN1C(=O)c1ccco1 (stereo not drawn)	ALR inh 97
CCCCCc1c2c(cc(O)c1C(=O)O)OC(=O)c1cc(C(=O)CCCC)c(OC)cc1O2	none (no result: ALR inh, SUMO Mot1 rescue, A1 inh)
O=C1C[C@H](c2ccc(O)cc2)Oc2cc(O[C@@H]3O[C@H](CO)[C@@H](O)[C@H](O)[C@H]3O)cc(O[C@@H]3O[C@H](CO)[C@@H](O)[C@H](O)[C@H]3O)c21	none
Cc1cc(C)c(S(=O)(=O)Nc2ccc(N3CCOCC3)cc2)c(C)c1	ALR inh 86
O=C(CCn1cnc2ccccc21)N/N=C/c1ccccc1O	none
C=CCn1c(SCC(=O)OC)nc2sc3c(c2c1=O)CCN(C)C3	ALR inh 99
CCOC(=O)C1CCCN(C(=O)C2CCC(CNS(=O)(=O)c3ccc(NC(C)=O)cc3)CC2)C1 (stereo not drawn)	SUMO Mot1 rescue 282
Cc1cccc(N2CCN(C(=O)c3ccncc3)CC2C)c1 (stereo not drawn)	ALR inh 98.3
Cc1ccc(-n2[nH]c(C)c(/C=C3/C=Nc4ccccc43)c2=O)cc1C	AHR activator 60.4
Cc1ccc(-c2nc(N/N=C/c3ccncc3)c3ccccc3n2)cc1	AHR activator 64.3
Cc1ccnc(NC(=O)c2oc3ccccc3c2C)c1	none
O=c1n(Cc2ccccc2Cl)nc2n1-c1ccccc1SC2	none
O=C(CCS(=O)(=O)c1cccc2nonc12)Nc1ccc(Br)cc1	none
COCCNC(=S)N/N=C(\C)c1ccc(OC)cc1	AHR activator 54 (no result: ALR inh)
CN1CCN(C(=O)CNC(=O)c2cccs2)CC1	none
CC(=O)Nc1ccc(S(=O)(=O)N[C@@H](C)C(=O)N2CCN(c3ccccn3)CC2)cc1	ALR inh 99
CSCc1ccc(C(=O)NCc2ccc(F)cc2)cc1	ALR inh 98.0
CCOc1ccc(NC(=O)COC(=O)c2ccc3c(c2)OCCO3)cc1	none
Cc1sc(NC(=O)CSc2nc(N)cc(N)n2)c(C#N)c1C	SUMO Mot1 rescue 318.6
COc1ccc(/C=N/NC(=O)c2cccnc2)cc1CSc1nc2ccccc2s1	AHR activator 54
O=C(O)c1ccc(N/N=C/c2ccc(-c3cccc(Cl)c3)o2)cc1	AHR activator 128.0 (no result: ALR inh)
Cc1cc(=O)oc2cc(NC(=O)c3ccccc3Cl)ccc12	AHR activator 63.0
CC1CCc2c(sc(NC(=O)CSc3ncn[nH]3)c2C#N)C1 (stereo not drawn)	none
O=C(O)c1cccc2c(-c3ccccc3)c(-c3ccccc3)[nH]c12	ALR inh 98.2
CCCCNc1nc(Nc2ccc(C)c(Cl)c2)c2cnn(C)c2n1	AHR activator 78.8
COc1ccc(-c2cc(-c3ccccc3O)[nH]n2)cc1	none (no result: SUMO Mot1 rescue)
COc1cc(SC#N)ccc1N=Cc1c(C)[nH]n(-c2ccc(C)c(C)c2)c1=O	ALR inh 94
Cn1cc(Br)c(C(=O)Nc2ncc(Br)s2)n1	none
COc1ccc(N2CCN(C(=O)CNC(=O)c3cccs3)CC2)cc1	ALR inh 95.1
O=C1CC(NCc2cccs2)C(=O)N1c1ccc(Cl)cc1 (stereo not drawn)	AHR activator 72.5
COC(=O)Nc1ccc(S(=O)(=O)N2CCCC(C(=O)N3CC(C)OC(C)C3)C2)cc1 (stereo not drawn)	none
S=C(NCCCN1CCOCC1)Nc1ccc(Nc2ccccc2)cc1	ALR inh 99.3
CCc1nnnn1-c1ccc([N+](=O)[O-])cc1C	none
CC(=O)Nc1ccc(C(=O)CSc2nccc(=O)[nH]2)cc1	ALR inh 99.0
CCN(CC)c1ccc(/C=N/NC(=O)c2ccc(Br)o2)cc1	AHR activator 88.1
COc1ccccc1NC(=O)c1c[nH]c2ccccc12	AHR activator 61
Cc1ccc(C2Nc3ccccc3NC3=C2C(=O)OC(C)C3)cc1 (stereo not drawn)	ALR inh 99
Cc1nn(-c2ccccc2)c2sc(C(=O)O)cc12	none (no result: SUMO Mot1 rescue)
